The source made the active and inactive calls. Unless noted, calls come from the whole dose curve; as a rule, active = well fitted curve in the direction sought with a large enough effect in the repeat runs; inconclusive = weak or mixed curves; inactive = no such curve, though single readings can be large; an effect the other way counts as inactive or inconclusive.

Test [1] can be described thus: qHTS assay to identify small molecule antagonists of the thyroid receptor (TR) signaling pathway - cell viability counter screen (AID 743064). Note: nearly all actives have a fitted effect of over 50% in size. Note: potency is the fitted concentration of half-maximal effect. In short, it runs like this: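 In rat pituitary GH3.TRE-Luc reporter cells co-exposed to compound and 1 nM T3 for 23.5 h, cytotoxicity was assessed with CellTiter-Fluor in the same wells, read by fluorescence.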
Test [2] has as its system thyroid hormone receptor (rat, GH3 cells). As to the kind of experiment: qHTS assay to identify small molecule agonists of the thyroid receptor (TR) signaling pathway (AID 743066; calls by dose curve). A general note: In qHTS, concentration-response curves come from the screen itself.
Test [3] can be described thus: qHTS assay to identify small molecule antagonists of the estrogen receptor alpha (ER-alpha) signaling pathway - cell viability counter screen (AID 743074; calls by dose curve;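 note: HEK293 cells carrying ER-alpha-UAS-bla reporter stimulated with 17beta-estradiol; nearly all actives have a fitted effect of over 45% in size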).
A short description of test [4]: qHTS assay to identify small molecule antagonists of the estrogen receptor alpha (ER-alpha) signaling pathway using the BG1 cell line - cell viability counter screen (AID 743081).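 Note: compound given together with 17beta-estradiol as the ER stimulus; nearly all actives have a fitted effect of over 45% in size.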
The target of the next test is Aromatase (Homo sapiens) (UniProt P11511). The test is described as follows: qHTS assay to identify aromatase inhibitors (AID 743083). Note: nearly all actives have a fitted effect of over 55% in size.
Sequence of Aromatase (Homo sapiens) (P11511 whole entry, looked up): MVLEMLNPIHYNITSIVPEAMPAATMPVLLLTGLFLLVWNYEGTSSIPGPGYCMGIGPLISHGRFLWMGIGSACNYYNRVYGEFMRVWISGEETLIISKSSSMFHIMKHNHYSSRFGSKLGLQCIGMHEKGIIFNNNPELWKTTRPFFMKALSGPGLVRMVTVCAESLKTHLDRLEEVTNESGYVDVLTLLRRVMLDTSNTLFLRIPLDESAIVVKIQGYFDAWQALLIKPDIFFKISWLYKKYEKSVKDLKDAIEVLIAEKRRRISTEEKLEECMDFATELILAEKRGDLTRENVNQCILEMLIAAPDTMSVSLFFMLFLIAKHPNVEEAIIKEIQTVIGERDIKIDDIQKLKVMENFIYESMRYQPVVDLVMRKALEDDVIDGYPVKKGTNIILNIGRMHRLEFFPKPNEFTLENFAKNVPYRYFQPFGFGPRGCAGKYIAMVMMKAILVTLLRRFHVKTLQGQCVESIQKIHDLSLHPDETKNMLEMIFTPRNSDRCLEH
Test [5] in a line: qHTS assay to identify aromatase inhibitors - cell viability counter screen (AID 743084).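 Note: cells stimulated with testosterone during compound exposure; nearly all actives have a fitted effect of over 55% in size.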
For test [6], the target named is Aryl hydrocarbon receptor (Homo sapiens) (UniProt P35869). The test is described as follows: qHTS assay to identify small molecule that activate the aryl hydrocarbon receptor (AhR) signaling pathway (AID 743085).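 For activation: HG2L7.5c1 human HepG2 liver cells with stably integrated DRE-driven firefly reporter.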 Note: nearly all actives have a fitted effect of over 15% in size. Note: potency is the fitted concentration of half-maximal effect. In short, it runs like this: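 AhR agonist activity is inferred from enhanced light output of a DRE-controlled firefly luciferase reporter in HepG2 cells, measured with ONE-Glo following 24 h treatment at 37C.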
Sequence of Aryl hydrocarbon receptor (Homo sapiens) (P35869 whole entry, looked up): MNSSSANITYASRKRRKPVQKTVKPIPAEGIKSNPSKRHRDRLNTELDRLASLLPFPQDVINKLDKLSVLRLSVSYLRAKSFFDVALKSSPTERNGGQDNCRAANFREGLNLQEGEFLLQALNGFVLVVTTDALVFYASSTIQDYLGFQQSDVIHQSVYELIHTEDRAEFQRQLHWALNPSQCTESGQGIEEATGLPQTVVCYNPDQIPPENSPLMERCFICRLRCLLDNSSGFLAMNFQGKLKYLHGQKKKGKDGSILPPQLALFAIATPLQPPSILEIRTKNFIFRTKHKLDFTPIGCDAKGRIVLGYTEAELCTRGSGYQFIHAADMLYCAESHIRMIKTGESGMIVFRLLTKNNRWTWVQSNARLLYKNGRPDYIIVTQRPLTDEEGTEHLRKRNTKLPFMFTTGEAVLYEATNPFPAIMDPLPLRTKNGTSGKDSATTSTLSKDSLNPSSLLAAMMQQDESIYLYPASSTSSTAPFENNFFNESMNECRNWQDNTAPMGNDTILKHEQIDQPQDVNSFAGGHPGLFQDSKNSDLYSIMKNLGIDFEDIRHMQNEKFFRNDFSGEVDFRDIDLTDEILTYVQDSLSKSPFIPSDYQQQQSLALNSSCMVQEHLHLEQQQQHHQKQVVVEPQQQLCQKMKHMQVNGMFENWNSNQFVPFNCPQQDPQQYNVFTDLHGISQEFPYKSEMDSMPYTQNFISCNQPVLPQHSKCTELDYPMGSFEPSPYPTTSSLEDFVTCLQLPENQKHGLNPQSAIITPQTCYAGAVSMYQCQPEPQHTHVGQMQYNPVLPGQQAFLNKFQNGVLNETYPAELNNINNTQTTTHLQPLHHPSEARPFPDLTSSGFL

Test [7] is described as follows: qHTS assay to identify small molecule that activate the aryl hydrocarbon receptor (AhR) signaling pathway - cell viability counter screen (AID 743086).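 Note: HepG2 liver cells carrying the AhR DRE luciferase reporter; nearly all actives have a fitted effect of over 45% in size.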 The method, boiled down:
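HepG2-AhR-luc (HG2L7.5c1) cells, 4000/well, were preincubated 5 h at 37C, exposed to compound in qHTS format for 24 hr at 37C, then given CellTiter-Fluor for 30 min; viability was read as fluorescence in the reporter wells.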

Test [8] in a line: qHTS assay to identify small molecule antagonists of the peroxisome proliferator-activated receptor gamma (PPARg) signaling pathway - cell viability counter screen (AID 743194). Note: nearly all actives have a fitted effect of over 55% in size. Note: potency is the fitted concentration of half-maximal effect. The method, boiled down:
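PPARg-UAS-bla HEK293H cells were plated, rested 5 h at 37 C, then treated with compounds plus rosiglitazone (50 nM final) for 17 h at 37 C; viability was then read by CellTiter-Glo luminescence after 30 min at room temperature.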

Test [9] in a line: qHTS assay for small molecule agonists of the antioxidant response element (ARE) signaling pathway - cell viability counter screen (AID 743203; calls by dose curve; note: nearly all actives have a fitted effect of over 55% in size; note: potency is the fitted concentration of half-maximal effect). In short, it runs like this: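 Measured in the same wells as the beta-lactamase ARE reporter, this read-out is CellTiter-Glo luminescence from HepG2 ARE-bla cells given compounds for 16 hrs.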
Test [10] is described as follows: qHTS assay for small molecule activators of the heat shock response signaling pathway - cell viability counter screen (AID 743209). Note: nearly all actives have a fitted effect of over 50% in size. The method, boiled down: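 Same-well multiplex: after 2.5 h room-temperature incubation with LiveBLAzer B/G substrate and fluorescence reading, CellTiter-Glo reagent was added to HSE-bla HeLa cells that had received compound for 5 h at 37 C; luminescence read after 30 min.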

Test [11] in a line: qHTS assay for small molecule activators of the heat shock response signaling pathway (AID 743210; active = well fitted activation curve with a large enough effect in the signal ratio in the repeat runs, with a control signal flat, not every such curve was filed as active; inconclusive = weak or mixed curves; the % refers to the signal ratio). The method, boiled down: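 Heat shock element–beta-lactamase HeLa reporter cells; qHTS with compounds for 5 h at 37 C; detection by FRET substrate fluorescence after 2.5 h at RT.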
A short description of test [12]: qHTS assay to identify small molecule antagonists of the thyroid receptor (TR) signaling pathway (AID 743065). Note: nearly all actives have a fitted effect of over 55% in size. Note: potency is the fitted concentration of half-maximal effect. In short, it runs like this: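 GH3.TRE-Luc rat pituitary cells carrying two TR response elements driving luciferase were plated for 4 h, given compound plus 1 nM T3 (final), and incubated 23.5 h at 37 C. ONE-Glo luminescence measured reporter inhibition; CellTiter-Fluor fluorescence tracked cytotoxicity.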

Test [13] concerns the target Estrogen receptor (Homo sapiens) (UniProt P03372). The test is described as follows: qHTS assay to identify small molecule antagonists of the estrogen receptor alpha (ER-alpha) signaling pathway (AID 743069; active = well fitted curve in the direction sought with a large enough effect in the signal ratio in the repeat runs, not every such curve was filed as active; inconclusive = weak or mixed curves, or effect the other way; inactive = no such curve, though single readings can be large or run the other way; the % refers to the signal ratio). The method, boiled down: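 A 17beta-estradiol challenge was applied right after compound transfer to ER-alpha-UAS-bla HEK293 cells previously kept in charcoal-stripped serum. Plates stood 18 hr at 37C and 5% CO2; fluorescence was read following 2 hr FRET substrate loading at room temperature.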

Test [14] shares this target. The test is described as follows: qHTS assay to identify small molecule agonists of the estrogen receptor alpha (ER-alpha) signaling pathway (AID 743075; calls by dose curve;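 note: HEK293 GripTite cells with ER-alpha and UAS-driven beta-lactamase reporter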; note: potency is the fitted concentration of half-maximal effect).
A short description of test [15]: qHTS assay for small molecule agonists of the antioxidant response element (ARE) signaling pathway (AID 743202; active = well fitted activation curve with a large enough effect in the signal ratio in the repeat runs, not every such curve was filed as active; inconclusive = weak or mixed curves, or effect the other way; inactive = no such curve, though single readings can be large or run the other way; the % refers to the signal ratio; note: potency is the fitted concentration of half-maximal effect). In short, it runs like this:
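Following a 16 h, 37 C exposure of reporter HepG2 cells (ARE-driven beta-lactamase, 2,000 cells/well) to compounds, FRET substrate was applied for 2 h at room temperature and fluorescence intensity recorded.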

Test [16] deals with Estrogen receptor (Homo sapiens) (UniProt P03372). The test is described as follows: qHTS assay to identify small molecule agonists of the estrogen receptor alpha (ER-alpha) signaling pathway using the BG1 cell line (AID 743079). Note: nearly all actives have a fitted effect of over 20% in size. Note: potency is the fitted concentration of half-maximal effect. Particulars: BG1Luc4E2 cells, ERE-luciferase agonist, 22 h; activation: at 70.3 µM (top of the series).
Sequence of Estrogen receptor (Homo sapiens) (P03372 whole entry, looked up): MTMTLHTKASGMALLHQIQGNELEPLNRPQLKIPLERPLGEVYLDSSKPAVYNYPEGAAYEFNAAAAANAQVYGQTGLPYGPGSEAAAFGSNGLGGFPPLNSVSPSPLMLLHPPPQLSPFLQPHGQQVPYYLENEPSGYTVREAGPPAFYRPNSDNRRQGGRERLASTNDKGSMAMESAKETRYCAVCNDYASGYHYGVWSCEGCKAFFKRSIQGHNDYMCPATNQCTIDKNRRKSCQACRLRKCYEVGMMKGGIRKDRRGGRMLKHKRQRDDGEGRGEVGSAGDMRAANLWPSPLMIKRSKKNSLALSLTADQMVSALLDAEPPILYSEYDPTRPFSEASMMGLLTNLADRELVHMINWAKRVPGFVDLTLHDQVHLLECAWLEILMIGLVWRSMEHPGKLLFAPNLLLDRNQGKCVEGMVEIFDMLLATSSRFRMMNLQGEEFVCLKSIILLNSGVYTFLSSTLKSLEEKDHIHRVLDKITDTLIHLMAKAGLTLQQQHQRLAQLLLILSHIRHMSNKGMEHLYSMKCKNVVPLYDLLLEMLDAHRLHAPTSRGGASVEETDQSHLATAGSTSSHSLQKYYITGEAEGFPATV
The nature of test [17]: qHTS assay to identify small molecule antagonists of the estrogen receptor alpha (ER-alpha) signaling pathway using the BG1 cell line (AID 743080; calls by dose curve;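 note: BG1 cells stimulated with 17beta-estradiol alongside compound; nearly all actives have a fitted effect of over 25% in size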). The method, boiled down:
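After 5 days in phenol-red-free 10% charcoal-stripped FBS medium, BG1-Luc-4E2 cells were seeded, left 24 h at 37 C, co-treated with compounds and 17beta-estradiol for 21.5 h, then assayed for viability and luciferase.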

In test [18] the target is Peroxisome proliferator-activated receptor gamma (Homo sapiens) (UniProt P37231). The test is described as follows: qHTS assay to identify small molecule agonists of the peroxisome proliferator-activated receptor gamma (PPARg) signaling pathway (AID 743094; active = well fitted activation curve with a large enough effect in the signal ratio in the repeat runs, not every such curve was filed as active; inconclusive = weak or mixed curves, or effect the other way; inactive = no such curve, though single readings can be large or run the other way; the % refers to the signal ratio). In short, it runs like this: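 Cell-based bla reporter, HEK293H background, PPARg-driven UAS. Pre-incubation 5 h, 37C, 5% CO2. Compound 17 h, 37C. Substrate 1 h RT; fluorescence.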
Sequence of Peroxisome proliferator-activated receptor gamma (Homo sapiens) (P37231 whole entry, looked up): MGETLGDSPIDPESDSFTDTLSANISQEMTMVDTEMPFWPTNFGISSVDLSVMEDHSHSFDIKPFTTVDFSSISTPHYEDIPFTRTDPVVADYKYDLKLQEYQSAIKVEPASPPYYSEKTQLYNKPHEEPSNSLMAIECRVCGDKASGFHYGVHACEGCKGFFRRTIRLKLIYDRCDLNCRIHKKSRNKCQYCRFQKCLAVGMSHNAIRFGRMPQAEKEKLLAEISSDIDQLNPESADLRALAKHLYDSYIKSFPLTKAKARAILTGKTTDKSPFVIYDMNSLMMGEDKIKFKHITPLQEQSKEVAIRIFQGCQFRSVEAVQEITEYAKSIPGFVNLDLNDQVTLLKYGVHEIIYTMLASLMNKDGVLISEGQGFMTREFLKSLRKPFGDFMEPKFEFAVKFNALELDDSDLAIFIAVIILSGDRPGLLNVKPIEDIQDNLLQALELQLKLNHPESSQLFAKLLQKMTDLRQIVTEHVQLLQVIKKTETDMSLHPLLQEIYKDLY

The target is the same in test [19]. The test is described as follows: qHTS assay to identify small molecule antagonists of the peroxisome proliferator-activated receptor gamma (PPARg) signaling pathway (AID 743191; calls by dose curve; note: nearly all actives have a fitted effect of over 30% in size). In short, it runs like this:
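GeneBLAzer PPARg UAS-bla HEK293H cells carrying a UAS-driven beta-lactamase reporter were plated at 3000 cells/well, preincubated 5 h at 37C, then given compound for 17 h at 37C; LiveBLAzer B/G FRET substrate was read after 1 h at room temperature.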

Turning to `Cc1cccc(O)c1N`, the Potency result (in test [1]; in test [3]; in [4]; with Aromatase (Homo sapiens); in test [5]; in test [7]) was “inactive” each time. For the same molecule, the Potency result in test [8], in test [9], in test [10] and in test [11] was “inactive” each time. For the same molecule, the molecule was classed as inactive in test [2]. In addition, the Potency in test [6] is 27.6 µM (active).

With `Cc1ccc2c(Br)cc(Br)c(O)c2n1`, the Potency is 26.6 µM (active) in test [1], 18.8 µM (active) in test [12], 13.3 µM (active) in test [6] and 23.7 µM (active) in [8]. For the same molecule, the Potency entry in [3], in test [4], in test [7] and in [10] was “inactive” in each case.

As to `CN1C[C@H](C(=O)N[C@]2(C)O[C@@]3(O)[C@@H]4CCCN4C(=O)[C@H](Cc4ccccc4)N3C2=O)C[C@@H]2c3cccc4[nH]cc(c34)C[C@H]21`, the Potency in test [1] is 21.1 µM (active); in test [12], 26.6 µM (active); in test [8] it was 29.8 µM (active); in test [9], 29.8 µM (active). The Potency result (in test [13]; in [3]; in test [14]; in test [4]; with Aromatase (Homo sapiens); in [5]) was “inactive” throughout. The Potency result in test [6], in test [10] and in test [11] was “inactive” in each case.

For the molecule `C[C@@]12CCC[C@H]1[C@@H]1CC[C@H]3C[C@@H](O)CC[C@]3(C)[C@H]1CC2`, the Potency result in [1], in test [12], in test [4], in [8], in [15] and in [9] was “inactive” each time. Further, in test [10], the Potency entry was “inactive”. In test [2], the outcome was inactive.

Consider `O=C=Nc1ccc(Cl)c(Cl)c1`, for which the Potency result in test [12], in test [3], in test [14], in test [16], in test [17] and in test [4] was “inactive” in each case. Further, the Potency entry (with Aromatase (Homo sapiens); in test [5]; in [7]; in test [18]; in test [8]; in [9]) was “inactive” each time. The Potency result in [10] and in [11] was “inactive” throughout. The molecule was classed as inactive in test [2]. Besides, the Potency in [6] was 47.8 µM (active).

On to `Cc1ccc(Cl)c(Nc2ccccc2C(=O)O)c1Cl`, for which the Potency result (in test [1]; in test [14]; in test [16]; in [17]; in test [4]; with Aromatase (Homo sapiens)) was “inactive” in each case. Further, the Potency entry in test [5], in test [6], in test [7], in [8], in test [15] and in [11] was “inactive” throughout. Further, the result in test [2] was inactive.

Regarding `CCCC(C(=O)OCCN(CC)CC)(c1ccccc1)c1ccccc1`, the Potency in [1] was 23.7 µM (active). The Potency entry in test [13], in test [3], in test [14], in test [16], in test [6] and in test [18] was “inactive” throughout. Moreover, the Potency result in [8], in test [9] and in test [10] was “inactive” in each case.

For `Cc1ccccc1S`, the Potency result in test [12], in test [3], in test [14], in test [16], in test [17] and in test [4] was “inactive” throughout. The Potency result (with Aromatase (Homo sapiens); in test [5]; in [6]; in test [7]; in test [18]; in test [19]) was “inactive” throughout. For the same molecule, the Potency entry in test [8] and in test [9] was “inactive” throughout. Besides, the call in test [2] was inactive.

As for `O=C(CCc1ccc(O)cc1)c1c(O)cc(O)cc1O`, the Potency in test [1] was 55.7 µM (active); in test [14], 14.1 µM [inconclusive] (active); in test [16], 4.96 µM (active); in [15], 31.3 µM (active). The call in test [2] was inactive. In addition, the Potency result in test [4], in [5], in test [6], in test [7], in test [18] and in test [10] was “inactive” each time.

For the molecule `CCCCCCCCOc1ccc(C(=O)O)cc1`, the Potency entry in test [1], in test [3], in test [4], in [5], in [6] and in [7] was “inactive” in each case. Also, the Potency result in [8] is “inactive”. In test [2], the outcome was inactive.

Turning to `C[C@H]1c2cccc(O)c2C(O)=C2C(=O)[C@]3(O)C(O)=C(C(N)=O)C(=O)[C@@H](N(C)C)[C@@H]3[C@@H](O)[C@@H]21`, the Potency result (in test [12]; in test [3]; in test [14]; in test [16]; in [4]; with Aromatase (Homo sapiens)) was “inactive” each time. In addition, the Potency result in test [5], in [6], in [7], in test [18], in [8] and in test [9] was “inactive” each time. Also, the Potency result in [10] is “inactive”. In addition, the outcome in test [2] was inactive.

With `O=C(O)c1cccc(-c2noc(-c3ccccc3F)n2)c1`, in test [12], the Potency was 10.6 µM (active). Moreover, the molecule was called inactive in test [2]. For the same molecule, the Potency result (in [4]; with Aromatase (Homo sapiens); in test [5]; in [7]; in test [10]; in [11]) was “inactive” in each case.

Turning to `CCCCCC#CC(=O)OC`, the Potency entry in [12], in [13], in test [3], in [14], in test [16] and in [17] was “inactive” throughout. The Potency result (in test [4]; in the test with Aromatase (Homo sapiens); in test [5]; in test [6]; in test [7]; in test [18]) was “inactive” each time. The Potency result in test [19], in test [8], in test [15], in [9], in test [10] and in test [11] was “inactive” each time. The molecule was called inactive in test [2].

Regarding `CCCCCCCC/C=C\CCCCCCCCCCCC(=O)O`, the Potency entry in [1], in test [13], in [3], in test [14], in [17] and in test [4] was “inactive” throughout. For the same molecule, the Potency entry (with Aromatase (Homo sapiens); in [5]; in test [7]; in test [18]; in test [8]; in test [15]) was “inactive” in each case. Besides, the Potency entry in test [9], in test [10] and in test [11] was “inactive” throughout.

With `CCOC(=O)c1ccc(I)cc1`, the Potency result in test [12], in test [13], in test [3], in test [14], in test [16] and in test [17] was “inactive” each time. The Potency result (in [4]; with Aromatase (Homo sapiens); in test [5]; in [6]; in test [7]; in test [18]) was “inactive” each time. The Potency result in test [19], in test [8], in test [15], in test [9], in [10] and in test [11] was “inactive” in each case. The molecule was called inactive in test [2].

As to `CC(CN(C)C)C(C)(O)Cc1ccc(Cl)cc1` (stereo unspecified), the Potency entry in [12], in test [13], in [3], in test [14], in test [16] and in [17] was “inactive” in each case. Besides, the Potency result (with Aromatase (Homo sapiens); in [5]; in [6]; in test [7]; in test [18]; in test [19]) was “inactive” throughout. In addition, the Potency entry in test [8], in [15], in [9] and in test [10] was “inactive” in each case. The result in [2] was inactive.

Values taken from PubChem BioAssay (Tox21).
